Measured values: PubChem BioAssay (NCI)
“And” between values parts separate entries of the source, which are not always exact repeats. Equal values may be shown once. This is part of a sample that, as a whole, favours compounds with a hit. Of some 83,000 tested, about 20% had one in any assay.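 Activity criterion: percent growth below 10, measured after cells in 96-well plates were exposed to a single compound concentration for 48 hours.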 The source made the active and inactive calls.

System: SR leukemia
Test: NCI-60 one-dose screen, 48 h (100 = growth as untreated, 0 = no growth, -100 = all killed)
Settings: 10 µM unless noted

| Structure (SMILES) | growth |
| --- | --- |
| O=C(/C=C/Nc1ccc(S(=O)(=O)Nc2ncccn2)cc1)c1ccc(N=Cc2c(O)[nH]c3ccccc23)cc1 | 82.1% (inactive) |
| CCCCCN1C(=O)/C(=c2\sc3n(c2=O)C2C(NN=3)N(CC)C(=O)N2CC)c2cccc(C)c21 (stereo not given) | 13.6% (inactive) |
| C#C[C@]1(O)CC[C@H]2[C@@H]3CC=C4c5sc(Nc6ncccc6C)nc5CC[C@]4(C)[C@H]3CC[C@@]21C | -3.26% (active) |
| O=C1CSC(c2cn(-c3ccccc3)nc2-c2ccc(Cl)cc2)N1c1ccccc1 (stereo not given) | 109% (inactive) |
| CC(=O)Nc1ccccc1-c1nc2ccccc2s1 | 110% (inactive) |
| O=C(/C=C/c1cccc(Br)c1)c1cccc(OCCCCOc2cccc(C(=O)/C=C/c3cccc(Br)c3)c2)c1 | 98.5% (inactive) |
| C/C(=C(\c1ccc(O)cc1)c1ccc(OCCN2CCCCCC2)cc1)c1ccc(Cl)cc1 | -24.9% (active) |
| Clc1ccc(CSc2nnc(-c3ccc(Cl)cc3)n2-c2ccccc2)cc1 | 91.7% (inactive) |
| O=C(CCCCCCNC(=O)C(O)(O)C(F)(F)F)Nc1nc2ccccc2s1 | 16.7% (inactive) |
| CC(C)NC(=O)c1cc(-c2ccc(NC(=O)Nc3ccc(F)c(C(F)(F)F)c3)cc2)nc2cccnc12 | 81.6% (inactive) |
| COc1ccc(-c2cnc(NC(=O)CCCCCCNC(=O)C(O)(O)C(F)(F)F)s2)cc1 | 13.2% (inactive) |
| C/C=C/CC(C)C(O)[C@H](NC(=O)[C@@H]1CCCN1C(=O)[C@](C)(CC)NC(=O)CCCCCCCCC)C(=O)N[C@@](C)(CC)C(=O)N[C@@H](CCC(N)=O)C(=O)N[C@H](CCC(N)=O)C(=O)NC(C)(C)C(=O)NC(C)(C)C(=O)N[C@@H](CCC(N)=O)C(=O)N[C@H](CC(C)C)C(=O)N[C@H](CO)CC(C)C (stereo not given in full) | 12.6% (inactive) and 1.7% (active) |
| CC1CC(=O)C2=C(C1)Nc1ccc(Br)cc1CC2c1c[nH]c2ccc(Br)cc12 (stereo not given) | 29.7% (inactive) |
| CC(C)(C)Nc1nc2c(OCCc3ccccc3)cccn2c1-c1cccc(Oc2ccccc2)c1 | 3.9% (active) |
| CCCC/C(=C\c1ccc(O)c(O)c1)C(=O)NC(Cc1ccccc1)C(=O)C(=O)NCCc1ccc(OC)cc1 (stereo not given) | 105% (inactive) |
| COC(=O)c1cccc(NC2=C(Cl)C(=O)c3nc(C)ccc3C2=O)c1 | 18.7% (inactive) |
| NC1CC2(CCN(c3cnc(C(=O)Nc4cc(F)cc5cccnc45)cn3)CC2)C1 | 3.71% (active) |
| COC(=O)c1ccc(NC2=C(Cl)C(=O)c3nc(C)ccc3C2=O)cc1 | 22.3% (inactive) |
| CC(Nc1c(C#N)cnc2ccc(-c3cncc(-c4n[nH]c(=O)o4)c3)cc12)c1ccccc1 (stereo not given) | 6.62% (active) |
| CC(=O)OC[C@]12CC[C@@H](C(=O)/C=C/c3cccnc3)[C@@H]1[C@H]1CC[C@@H]3[C@@]4(C)CC[C@H](OC(C)=O)C(C)(C)[C@@H]4CC[C@@]3(C)[C@]1(C)CC2 | 6.42% (active) |

| Structure (SMILES) | growth |
| --- | --- |
| CC(O)c1cccc(/C(N)=N/C(N)=N/c2nc3ccccc3s2)c1 (stereo not given) | 82.3% (inactive) |
| CC(C)=CCC[C@](C)(O)[C@H]1CC[C@]2(C)[C@@H]1CC[C@@H]1[C@@]3(C)CC[C@H](N)C(C)(C)[C@@H]3CC[C@]12C | -24.4% (active) |
| Cc1ccc2c(n1)C(=O)C(Cl)=C(Nc1cccc(C)c1C)C2=O | 6.7% (active) |
| C[C@]12CC[C@H]3[C@@H](CC=C4C[C@@H](O)CC[C@@]43C)[C@@H]1CC[C@@H]2[C@](C)(O)CCc1cccnc1 | 32.3% (inactive) |
| CN1CCN(c2ccc(Nc3nc(NCCCNS(=O)(=O)c4ccc(C(F)(F)F)cc4)c4sccc4n3)cc2)CC1 | 7.01% (active) |
| Cc1ccc2c(n1)C(=O)C(Cl)=C(Nc1cccc(C(F)(F)F)c1)C2=O | 9.01% (active) |
| O=C(CN1CCN(c2cc(=O)[nH]c3ccc(F)cc23)CC1)N(c1ccccc1)c1ccccc1 | 90.8% (inactive) |
| Cc1[nH]c(C(=O)Nc2ccc(C(N)=O)cc2N2CCOC(C)C2)c(Cl)c1Cl (stereo not given) | 101% (inactive) |
| CC1(C)CC[C@]2(C(=O)O)CC[C@]3(C)C(=CC[C@@H]4[C@@]5(C)CC[C@H](NOCCCN)C(C)(C)[C@@H]5CC[C@]43C)[C@@H]2C1 | -8% (active) |
| Cc1ccc2c(n1)C(=O)C(Cl)=C(Nc1ccc(C#N)cc1)C2=O | 15.3% (inactive) |
| CC(=O)Nc1nc(C)c(-c2csc(Nc3ccccc3)n2)s1 | 8.83% (active) |
| O=C(/C=C/c1cccc(F)c1)c1cccc(OCCCCOc2cccc(C(=O)/C=C/c3cccc(F)c3)c2)c1 | 84.8% (inactive) |
| O=S(=O)(NCCCNc1nccc(-c2[nH]c(-c3ccccc3)nc2-c2ccc(F)c(O)c2)n1)c1ccc(C(F)(F)F)cc1 | 1.01% (active) |
| O=C(CCCCCCNC(=O)C(O)(O)C(F)(F)F)Nc1ncc(-c2ccccc2)s1 | 10.9% (inactive) |
| CN(C)c1ccc(/C=N/Nc2nc(N/N=C/c3ccc(N(C)C)cc3)nc(N3CCCCC3)n2)cc1 | -14.1% (active) |
| NC1[C@H]2CN(c3cnc(C(=O)Nc4cc(F)cc5cccnc45)cn3)C[C@@H]12 (stereo not given in full) | 8.36% (active) |
| Clc1cccc(/C=N/Nc2nc(N/N=C/c3cccc(Cl)c3)nc(N3CCCCC3)n2)c1 | 74.6% (inactive) |
| CC(Nc1ncnc2ccc(-c3cnc4cnccn34)cc12)c1ccccc1 (stereo not given) | 38.9% (inactive) |
| CN1CCN(c2ccc(Nc3nc(NCCNC(=O)c4ccccc4)c4sccc4n3)cc2)CC1 | 5.68% (active) |
| O=C(CSc1nc2ccccc2c(=O)n1-c1ccccc1)N/N=C/c1ccc(Oc2ccc(Cl)cc2)cc1 | 70.3% (inactive) |
